In the supplement of paper PMC3545927:
Some of the results follow. No count for the full screen is at hand.

Molecular target: furin, P09958
Assay: furin cleavage Z-score vs untreated control; higher = more cleavage, active = 3.5 or more, inactive = 1 or less, 8 variable residues between constant flanks
Method in brief: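 The cleavage Z-score is the log read count relative to furin-free reactions, lowess-adjusted and scaled by median absolute deviation. Counts came from sequencing DNA released from bead-bound 8-mer peptide–cDNA fusions after digestion with purified furin for 7.5, 15 or 30 min.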
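Further: purified furin at 1:10 enzyme:substrate in 50 mM HEPES pH 7.5.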

Sequence of furin, P09958 (P09958 whole entry): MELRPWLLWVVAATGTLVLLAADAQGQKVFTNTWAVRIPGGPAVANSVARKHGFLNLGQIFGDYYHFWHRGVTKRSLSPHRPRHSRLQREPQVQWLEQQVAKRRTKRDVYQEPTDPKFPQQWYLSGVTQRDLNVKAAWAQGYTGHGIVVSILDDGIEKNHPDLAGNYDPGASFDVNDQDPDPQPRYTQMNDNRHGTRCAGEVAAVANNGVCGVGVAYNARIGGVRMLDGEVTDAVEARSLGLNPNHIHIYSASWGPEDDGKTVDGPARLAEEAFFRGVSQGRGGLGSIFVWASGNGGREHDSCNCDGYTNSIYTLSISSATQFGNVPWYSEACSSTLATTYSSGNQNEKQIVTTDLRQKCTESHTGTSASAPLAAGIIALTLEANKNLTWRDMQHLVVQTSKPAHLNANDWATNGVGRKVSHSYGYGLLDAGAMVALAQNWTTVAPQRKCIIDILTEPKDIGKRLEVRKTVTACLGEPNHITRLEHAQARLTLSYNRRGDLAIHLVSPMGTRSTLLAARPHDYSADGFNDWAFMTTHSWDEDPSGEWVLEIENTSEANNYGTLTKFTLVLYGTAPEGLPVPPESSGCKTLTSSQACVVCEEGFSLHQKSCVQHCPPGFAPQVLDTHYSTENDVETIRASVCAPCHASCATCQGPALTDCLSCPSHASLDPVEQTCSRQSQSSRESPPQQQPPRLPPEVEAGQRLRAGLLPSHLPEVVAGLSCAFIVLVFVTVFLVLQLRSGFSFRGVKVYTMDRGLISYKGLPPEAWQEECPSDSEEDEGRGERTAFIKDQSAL

Row | Sequence | furin cleavage Z-score (7.5 min) | furin cleavage Z-score (15 min) | furin cleavage Z-score (30 min)
1 | CAGVLAALAAAGNASASA [HC993] | 1.76 | 0.568 (inactive) | -0.149 (inactive)
2 | CASTPCSAYLAGNASASA [HC2549] | 0.127 (inactive) | -0.0969 (inactive) | 0.416 (inactive)
3 | CAEVVTRTWVAGNASASA [HC150] | -0.769 (inactive) | -0.617 (inactive) | 1.23
4 | CAMEMCSQHLAGNASASA [HC1706] | 1.54 | 2.05 | 0.326 (inactive)
5 | CALPDRRRRFAGNASASA [FS-1027] | 6.3 (active) | 8.87 (active) | 8.99 (active)
6 | CASDFKTWLKAGNASASA [HC1155] | -1.27 (inactive) | -1.41 (inactive) | -0.384 (inactive)
7 | CARRRRSLPGAGNASASA [FS-1788] | 6.91 (active) | 8.64 (active) | 6.57 (active)
8 | CARRRRSLRRAGNASASA [FS-2454] | 3.55 (active) | 3.5 (active) | 6.12 (active)
9 | CARRRRSLPRAGNASASA [FS-2797] | 4.48 (active) | 5.79 (active) | 7.11 (active)
10 | CARRRSRNLGAGNASASA [HC217] | 4.75 (active) | 6.64 (active) | 6.07 (active)
11 | CAIGGHYVQMAGNASASA [HC625] | 1.06 | 1.02 | -0.429 (inactive)
12 | CAVILDSFDPAGNASASA [HC1286] | -0.325 (inactive) | -0.389 (inactive) | 1.13
